Shown are actives, neighbours in structure and some others; about 3.1% of the full set was active somewhere.
VDR inh: vitamin D3 receptor (human) inhibition; VDR-SRC2-3 peptide fluorescence polarization, 2 h; Potency, µM, hits mostly inhibitors; actives 0.93% (n = 400,000)
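FP read-out; VDR + SRC2-3 coactivator peptide; 23 nl compound by pintool; 2 h RT incubation; reagents held at 4 deg C, protected from light.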
PLK1 PBD block: inhibitors of human PLK1 polo-box domain binding; Potency, µM, actives largely listed as inhibitors; actives 2.8% (n = 360,000); P53350; Plk1 PBD binding of FITC phosphopeptide, fluorescence polarization; further: series mostly up to about 57 µM; nearly all actives have a fitted effect of over 65% in size
Target sequence (P53350 whole entry, looked up, the tested form may be a part): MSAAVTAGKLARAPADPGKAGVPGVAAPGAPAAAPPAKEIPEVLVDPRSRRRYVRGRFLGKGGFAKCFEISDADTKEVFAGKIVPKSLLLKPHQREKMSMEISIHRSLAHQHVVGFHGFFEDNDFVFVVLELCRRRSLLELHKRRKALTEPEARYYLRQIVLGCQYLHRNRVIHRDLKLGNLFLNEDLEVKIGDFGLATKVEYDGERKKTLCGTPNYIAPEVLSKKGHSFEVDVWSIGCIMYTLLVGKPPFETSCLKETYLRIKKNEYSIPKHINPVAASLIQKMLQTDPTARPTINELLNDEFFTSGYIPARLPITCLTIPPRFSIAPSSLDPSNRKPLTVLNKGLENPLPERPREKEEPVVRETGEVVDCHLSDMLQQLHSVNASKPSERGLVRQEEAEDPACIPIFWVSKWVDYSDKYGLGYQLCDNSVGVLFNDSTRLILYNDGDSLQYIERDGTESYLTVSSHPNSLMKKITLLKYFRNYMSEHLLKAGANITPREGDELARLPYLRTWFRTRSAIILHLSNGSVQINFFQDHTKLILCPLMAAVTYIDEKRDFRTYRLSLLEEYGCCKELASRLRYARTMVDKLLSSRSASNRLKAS
Vif-A3F inh: Vif-A3F binding inhibition; HeLa A3F-eYFP + Vif (tagged APOBEC3F with the HIV-1 protein that degrades it), YFP fluorescence increase; Potency, µM (series often up to 46.1 µM); actives 0.2% (n = 390,000); AID 602313; further: nearly all actives have a fitted effect of over 65% in size
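HeLa cells stably expressing A3F-eYFP plus Vif, plated and incubated overnight at 37 deg C, then exposed to compounds overnight at 37 deg C. Blocked degradation read as raised yellow fluorescence (Ex 488/Em 500-530).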
TSHR antagonist: antagonists of human thyroid stimulating hormone receptor. P16473. TSHR-expressing cells, TSH-stimulated cAMP HTRF, 2 h; active compounds read low. activity change, negative = inhibition, % at 11.5 µM. actives 0.2% (n = 330,000). AID 504810;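 active means activity change below a set negative limit, meaning inhibition stronger than a set level, cut at about -70% in these data; inconclusive means activity change between two set negative limits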
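Antagonism was scored as loss of TSH-driven cAMP in TSHR cells, stimulated with 4nM TSH (EC80) for 2 hours at 37 deg C and detected by homogeneous HTRF competition immunoassay.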
Vif-A3G inh: Vif-A3G binding inhibition | Q9HC16 | Potency, µM (highest dose often 46.1 µM), actives largely listed as inhibitors | HeLa A3G-eYFP + Vif (tagged APOBEC3G with the HIV-1 protein that degrades it), YFP fluorescence, overnight | AID 602310 | actives 0.076% (n = 410,000); further: nearly all actives have a fitted effect of over 60% in size
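HeLa cells stably expressing Vif and C-terminally eYFP-tagged A3G, seeded overnight at 37 deg C, then exposed to compound by pintool overnight at 37 deg C. Rise in yellow fluorescence (Ex 488/Em 500-530, Acumen) marks blocked Vif-driven A3G degradation.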
Numbers stand for hits; i = inactive; ? = inconclusive; nt = not tested or not shown. Unless noted, the call rests on the fitted dose curve; in most records, active means well fitted curve in the direction sought with a large enough effect; inconclusive means small, poorly fitted or top-dose-only effect, or another doubt; inactive means no such curve, though single readings can be large; an effect the other way counts as inactive or inconclusive.

SMILES	VDR inh	PLK1 PBD block	Vif-A3F inh	TSHR antagonist	Vif-A3G inh
O=C(c1cccc(F)c1)N1CCC[C@@]2(CCN(c3ccccc3)C2)C1	44.7µM	nt	nt	nt	nt
S=C1Nc2ccccc2Sc2ccc(Cl)cc21	i	24µM	i	i	i
CC(C)C(=O)Nc1ccc(/C=C2\C=Cc3ccccc32)cc1	nt	nt	nt	nt	i
CCOc1ccccc1-n1c(=S)sc2c(=O)n(-c3ccc(F)cc3)c(SCC(=O)O)nc21	i	i	i	-71	i
CN(C)C(=C(C#N)C#N)N1CCN(c2ccc(Cl)c(Cl)c2)CC1	i	i	i	i	i
Cc1nc(SCc2ccc(OCCC(C)C)cc2)n[nH]1	i	i	i	i	i
CCOC(=O)c1ccc(S(=O)(=O)N2CCN(c3nc(-c4ccccc4)nc4ccccc34)CC2)cc1	i	nt	nt	nt	i
CCOc1ccc(N2C(=O)C(Cl)=C(Nc3ccccc3O)C2=O)cc1	i	8.4µM	i	i	i
CCOC(=O)CSc1c(-c2ccc(Cl)cc2)[nH]c2ccccc12	?	6µM	?	i	i
Nc1ccc(C=O)cc1	nt	nt	nt	nt	i
CC(=O)N1c2ccc(S(=O)(=O)NCC3CCC(C(=O)N4CCCCC4)CC3)cc2CC1C (configuration not stated)	i	i	i	i	i
COc1ccc(-c2c(C3C4C=CCCC4(C)C(=O)N3Cc3ccccc3)ccc3ccccc23)cc1 (configuration not stated)	i	nt	nt	nt	i
Cc1ccc(C(=O)NCC(=O)OCC(=O)NCCc2ccccc2)s1	i	26.7µM	i	i	i
CC1CC(=O)Nc2ccccc2N1S(=O)(=O)c1ccccc1 (configuration not stated)	?	26.7µM	i	i	i
COc1cccc(-c2nc(SCC(=O)Nc3nc(-c4ccccc4)c(C)s3)[nH]c(=O)c2C#N)c1	i	21.2µM	i	i	i
COc1cc2c(cc1CC=C(C)C)C(=O)C[C@@H](c1ccc(O)cc1)O2	i	nt	nt	nt	nt
COc1ccc(-c2n[nH]c(=S)n2-c2ccc(Br)cc2)cc1OC	i	i	i	i	i
Cc1ccc(C(=O)OCC(=O)c2cc(C)n(CC3CCCO3)c2C)cc1 (configuration not stated)	i	i	i	i	i
C=CCOc1ccc2c3c(c(=O)oc2c1)CCCC3	i	i	i	nt	i
COc1ccc(-c2nc3cnc(N4CCOCC4)nc3n(Cc3cccs3)c2=O)cc1	i	nt	nt	nt	nt
CC1CC(CC(=O)NNc2nc(-c3ccccc3)cs2)C(=O)O1 (configuration not stated)	i	i	i	i	i
O=C(NCc1ccccn1)/C(=N/O)c1ccccc1	i	3.4µM	i	i	i
Cc1cc(C)n(CCc2nc(-c3ccco3)cs2)n1	?	16µM	i	i	i
C=C1C=C(C)n2ncc(C(=O)Nc3cccc4cnccc34)c2N1	nt	nt	nt	nt	i
CCc1c(C)[nH]c2ccc(OC)cc2c1=S	i	13.4µM	i	i	i
SMILES	VDR inh	PLK1 PBD block	Vif-A3F inh	TSHR antagonist	Vif-A3G inh
Cc1ccc(/C=C2\C(=O)ON=C2c2ccccc2)o1	?	?	i	i	i
COC(=O)COc1ccc(NS(=O)(=O)c2cccc([N+](=O)[O-])c2)cc1	i	24µM	i	i	i
O=C(Nc1ccc2snnc2c1)Nc1cccc2ccccc12	i	30µM	i	i	i
O=C(CSc1n[nH]c(-c2cccnc2)n1)OC1CCCCC1	?	12µM	i	i	i
O=C(NC(=S)Nc1ccc(NC(=O)c2cccs2)cc1)c1cc2ccccc2o1	i	i	i	i	i
O=C(Nc1ccc(O)c2c(=O)cc(-c3ccccc3Cl)oc12)c1cc(Cl)cc(Cl)c1	i	nt	nt	nt	i
Cc1c(C#N)c(O)n(C)c(=O)c1N=Nc1ccc(S(N)(=O)=O)cc1	i	i	?	i	i
CC(C)Sc1nc(N)c2c3c(sc2n1)CN(C)CC3	i	27µM	i	i	i
Cc1nn(C)cc1/C=N/NC(=S)Nc1ccccc1	89µM	12µM	i	i	i
CCNc1ccc(Br)cc(C(=O)/C=C/c2ccc(Cl)cc2Cl)c1=O	79.4µM	?	?	i	?
CC1=C(C)/C(=N\OS(=O)(=O)c2ccc(C)cc2)C=CC1=O	28.2µM	?	i	i	i
Cc1cc(C=O)c(C)n1-c1ccc(Cl)c(C(=O)O)c1	i	11µM	i	i	i
COc1cccc(C(=O)C(=O)c2cccc(OC)c2OC)c1OC	i	i	i	nt	i
Cc1cccnc1NC(=O)Cn1nc(-c2ccccc2)oc1=S	?	24µM	i	i	i
COC(=O)C1=C[C@@H](C(=O)OC)C2C3=C(C(=O)[C@]2(C)NC(=O)c2ccccc2)[C@H](C)n2c(=O)n(-c4ccccc4)c(=O)n2[C@@H]3C1 (some centres not stated)	i	nt	nt	nt	i
CN(/C=C1/C(=O)CNC1=O)CCO	?	17µM	i	i	i
CC(C)N1CCc2c(sc(NC(=S)NC(=O)c3ccccc3)c2C#N)C1	i	?	?	i	?
CCOC(=O)CNC(=O)CSc1nc(-c2cccc(C)c2)ns1	79.4µM	10.6µM	i	i	i
O=C(CSc1ccccc1)NCCc1ccccc1	i	i	i	i	i
Nc1nnnn1/N=C/c1ccccc1C(F)(F)F	i	3.4µM	i	i	i
O=[N+]([O-])c1cccc(S(=O)(=O)NCCNS(=O)(=O)c2cccc([N+](=O)[O-])c2)c1	i	nt	nt	nt	nt
CCOC(=O)CN1C2=NCCN2c2ccccc21	i	i	i	i	i
Cc1ccc(CN2[C@H]3CCCC[C@@H]3OCCS2(=O)=O)cc1	nt	nt	nt	nt	i
CCCOc1ccc(C(=O)N(Cc2ccccc2Cl)C2CCS(=O)(=O)C2)cc1 (configuration not stated)	i	nt	i	nt	i
COc1ccc2c(c1)O[C@@H](c1cccc(C(F)(F)F)c1)[C@H](OC(=O)NS(=O)(=O)c1ccc(C)cc1)C2=O	i	nt	nt	nt	nt
SMILES	VDR inh	PLK1 PBD block	Vif-A3F inh	TSHR antagonist	Vif-A3G inh
O=C(Nc1ccncc1)c1cn(-c2ccccc2)nc1-c1cccs1	i	i	i	-75	i
Cc1cccc(-c2nnc(SCC#N)n2-c2cccc(Cl)c2)c1	i	i	i	i	i
CC(CN1CCCCC1)OC(=O)Cc1ccc(Cl)cc1 (configuration not stated)	i	i	i	i	i
COc1cc(/C=C(/C#N)C(=O)Nc2ccccc2)c(Br)cc1OCc1ccc(C(=O)O)cc1	50.1µM	23.8µM	i	i	?
O=C(O)C(c1ccccc1)N1C(=O)/C(=C\c2ccc(-c3ccc(Br)cc3)o2)SC1=S (configuration not stated)	?	i	?	i	i
COCCNC(=S)Nc1ccc([N+](=O)[O-])cc1C	i	i	i	i	i
OC1(c2ccc(Cl)c(C(F)(F)F)c2)CCN(CCCC(c2ccc(F)cc2)c2ccc(F)cc2)CC1	i	nt	nt	nt	nt
Cc1ccc(-n2c(Cl)c(Cl)nc(Cl)c2=O)cc1	?	2.7µM	i	-95	i
